DAX1 inh-1: inhibitors of human orphan nuclear receptor DAX1 (NR0B1); inhibition, % at 6.75 µM; AID 504766; P51843; hit rate 0.99% among 340,000; HEK293 Gal4-DAX1 luciferase reporter, luminescence;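 active = inhibition above the mean over all tested compounds plus 3 SD, cut at about 4.2% in these data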;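 note: inhibition shows as a rise in luminescence from relieved DAX1 repression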
Target sequence (P51843 207-470 limits assumed): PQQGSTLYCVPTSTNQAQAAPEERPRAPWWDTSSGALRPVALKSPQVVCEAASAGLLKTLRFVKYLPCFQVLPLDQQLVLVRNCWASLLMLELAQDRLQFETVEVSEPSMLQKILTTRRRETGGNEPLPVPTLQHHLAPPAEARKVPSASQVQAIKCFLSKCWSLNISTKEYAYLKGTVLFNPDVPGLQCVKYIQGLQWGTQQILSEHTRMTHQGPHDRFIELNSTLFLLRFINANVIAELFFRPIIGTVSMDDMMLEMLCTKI
hcDAF12 agonist: activators of H. contortus DAF-12 nuclear receptor | HEK293 hcDAF-12 lit1-tk-luc reporter, luminescence; 0% DMSO, 100% Δ7-dafachronic acid | activation, % at 6.8 µM | hit rate 1.4% among 370,000 | AID 652067;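 active = activation above the mean of all tested compounds plus 3 SD, cut at about 5.5% in these data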
hgDAF12 agonist: agonists of H. glycines DAF-12 nuclear receptor; AID 687014; HEK293 GAL4-hgDAF12 UAS-luciferase reporter, agonist luminescence; normalized to butyrate control; hit rate 1.8% among 370,000; activation, % at 6.8 µM;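 active = activation above a cutoff set at the mean of all screened compounds plus 3 SD, cut at about 10% in these data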
ssDAF-12 act: activates DAF-12 receptor from parasite S. stercoralis. HEK293 ssDAF-12/GRIP1 lit1-tk-luc reporter, luminescence; % of 3 µM dafachronic acid response. activation, % at 6.8 µM. hit rate 1% among 370,000;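 active = activation above the mean over all tested compounds plus 3 SD, cut at about 0.9% in these data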
DAX1 inh-2: DAX1 (NR0B1) inhibition, primary screen. HEK293T StAR-luciferase reporter, SF-1/DAX-1 repression relief. inhibition, % at 6.8 µM. hit rate 1.1% among 370,000;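 active = inhibition above the mean over all tested compounds plus 3 SD, cut at about 3.6% in these data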;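 note: higher inhibition means more luminescence from relief of DAX-1 repression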
A number is an active result; – = inactive; · = not tested or not shown; ! = not active in a repeat. In the library only some 4.1% were active in any assay of this set; here they are far more common.

SMILES | DAX1 inh-1 | hcDAF12 agonist | hgDAF12 agonist | ssDAF-12 act | DAX1 inh-2
COc1ccc([C@H]2C=C3CN(C(=O)OC(C)(C)C)S(=O)(=O)[C@H]3C[C@H]2OC(=O)c2ccc(C(F)(F)F)cc2)cc1 | – | 5.7 | – | – | –
COc1ccc(C(CNC(=O)C2COc3ccccc3O2)N2CCCC2)cc1 (stereo unspecified) | – | – | – | – | –
Cn1nc(C(=O)OCC(=O)Nc2ccccc2[N+](=O)[O-])c2ccccc2c1=O | – | – | – | 1.0 | –
C/C(Cc1ccccc1)=N\NC(=O)c1cccnc1 | – | – | – | – | –
CCC(C)NC(=O)c1cc(-c2ccc(OC)cc2)on1 (stereo unspecified) | – | – | 11 | – | –
O=C(Nc1ccc2c(c1)OCCO2)C(=O)c1c[nH]c2ccccc12 | – | – | – | – | –
Cc1cccc(Nc2ncnc3c2cnn3C)c1 | – | – | – | – | –
COc1cccc(C(=O)NCCS(=O)(=O)N2CC(C)CC(C)C2)c1 (stereo unspecified) | – | – | – | – | –
CCOC(=O)N1CCN(C(=O)C2CCN(C(=O)c3ccc([N+](=O)[O-])cc3)CC2)CC1 | – | – | – | – | –
CS(=O)(=O)N1C[C@]2(c3ccccc3)CC1Cc1ccccc12 | · | – | – | – | ·
CCOC(=O)Cc1csc(NC(=O)c2ccc(C)c(S(=O)(=O)N3CCOCC3)c2)n1 | – | – | – | – | –
CN(CCOc1ccc(Cl)cc1)CC(=O)Nc1ccc(OC(F)F)cc1 | – | – | – | – | –
O=c1[nH]c(-c2ccc3c(c2)OCO3)nc2c1sc(=S)n2-c1ccccc1 | – | – | – | 1.0 | –
COc1cccc(C(=O)Nc2nnc(-c3cccs3)s2)c1 | – | – | 11 | – | –
Cc1[nH]c2ccccc2c1CC(=O)Nc1ccc(Nc2cccnc2)c(-c2ccc(-c3ccccc3)cc2F)c1 | · | – | – | – | –
CCCCNc1cnn(-c2ccccc2)c(=O)c1Cl | – | – | – | – | –
CC(=O)N1CCN=C1SCc1ccccc1Cl | 5.0 | – | – | – | –
Cc1c(N2C(=O)c3ccc4c5c(ccc(c35)C2=O)CC4)c(=O)n(-c2ccccc2)n1C | – | · | · | · | ·
O=C(Oc1cc2oc(=O)c3c(c2cc1Cl)CCCC3)c1ccco1 | 4.7 | – | – | – | –
COC(=O)C1(C(=O)OC)C[C@H](/C=C/c2ccccc2)N(Cc2ccccc2OC)[C@@H]1c1ccccc1 | · | – | – | – | 3.9
CCC1CCCCN1C(=O)CSc1nnc(-c2cccs2)o1 (stereo unspecified) | – | – | – | 1.0 | –
CCCCCNC(=O)C(c1cc2ccccc2o1)n1c(=O)c(-c2ccccc2)nc2ccccc21 (stereo unspecified) | · | – | – | – | –
CCN(CC)CCNC(=O)CNC(=O)c1nn(-c2ccc(OC)c(OC)c2)c(=O)c2ccccc12 | 4.9 | – | – | – | –
Cc1ccc(Cc2c(-c3ccccc3)nc3cc(C)c(Br)c(C)n23)cc1 | · | – | – | 1.3 | –
COc1cc2c(cc1OC)CSC1C(=O)N(C)C(SC2)C(=O)N1C | · | – | – | – | –
SMILES | DAX1 inh-1 | hcDAF12 agonist | hgDAF12 agonist | ssDAF-12 act | DAX1 inh-2
O=C(Nc1ccccc1N1CCOCC1)c1cc2ccccc2o1 | – | – | – | 1.3 | –
CC(C)(O)c1[nH]c2cc(F)ccc2c1C(C)(C)O | – | 5.7 | – | – | –
O=C(NCc1ccccc1)C1Cc2c(-c3ccc4c(c3)OCO4)ccnc2O1 (stereo unspecified) | · | – | – | – | 4.4
OCCc1c[nH]c2ccccc12 | 4.5 | – | – | – | –
O=S(=O)(c1cccs1)N1CCN(Cc2nc3ccccc3s2)CC1 | – | – | – | – | –
CC(C)(C)C(=O)O/N=C(\N)COc1cccc(Cl)c1 | 6.9 | – | – | – | –
O=C1C(=Cc2ccccn2)CCc2ccccc21 | – | – | – | – | –
COc1ccccc1N1Cc2ccc(OC)c(OC)c2C1=O | – | – | – | – | –
CCOC(=O)c1ccc2nc(NC(=O)c3cccs3)sc2c1 | 4.8 | – | 12 | – | –
Cc1ccc(S(=O)(=O)N2CCN(S(=O)(=O)c3ccccc3Br)C2=O)cc1 | – | – | – | – | –
CNC(=O)c1ccsc1NC(=O)c1sc2ccccc2c1Cl | – | – | – | – | –
COc1cccc(-c2cccc(NC(=O)C3CCN(C4CCOCC4)CC3)c2)c1 | – | – | – | 1.5 | –
O=C(Nc1ccc(OCc2ccccc2)cc1)c1cccs1 | 5.1 | – | – | – | –
CS(=O)(=O)N1CCc2cc(C(=O)Nc3ccccc3Cl)ccc21 | 21 | – | – | – | –
O=Cc1ccc(OCc2ccccn2)cc1 | – | – | 11 | – | –
CCCN1C=CC(=C2C(=O)c3ccccc3C2=O)C=C1 | – | – | – | – | –
CC1Cc2ccccc2N1C(=O)COC(=O)/C=C/c1ccc(F)cc1 (stereo unspecified) | – | – | – | – | –
c1ccc(-c2nc3ccccc3[nH]2)cc1 | – | – | 12 | – | 4.4
Cc1ccc(NC(=O)CSc2ccccc2NC(=O)c2ccccc2)cc1Cl | – | 5.6 | – | – | –
CCOC(=O)c1ccc(N/C=C/C(=O)C(C)(C)C)cc1 | – | – | 13 | – | –
Cc1ccn2cc(-c3cccc(NC(=O)C(C)C)c3)nc2c1 | – | – | – | – | –
COc1cccc(-c2nnc(SCC(=O)N3CC(C)CC(C)C3)o2)c1 (stereo unspecified) | 6.7 | – | – | – | –
CC1CCCN(C(=O)CSc2nnc(-c3cccs3)o2)C1 (stereo unspecified) | – | – | 12 | – | –
Cc1ccc(F)cc1NC(=O)N1c2ccccc2NC(=O)CC1C (stereo unspecified) | – | – | – | – | –
Cc1nc(CNC(=O)c2cc(COc3c(F)cccc3F)on2)cs1 | 6.3 | – | – | – | –
SMILES | DAX1 inh-1 | hcDAF12 agonist | hgDAF12 agonist | ssDAF-12 act | DAX1 inh-2
C=CCn1c(SCC(=O)Nc2ccc(CCCC)cc2)nnc1-c1ccc(Cl)cc1 | · | – | – | – | –
CCOc1ccccc1NC(=O)C(NCC1(N2CCCCC2)CCCCC1)c1ccccc1 (stereo unspecified) | 4.4 | – | – | – | –
CN1C(=O)[C@@]2(O[C@H]3C=CC=CN3C3=C2C(=O)CCC3)c2cc([N+](=O)[O-])ccc21 | · | – | – | – | –
Cc1cc(-c2ccc(F)cc2)n2ncc(-c3ccccc3)c2n1 | · | – | – | – | –
COCC(C)N=C1NN=C(c2c[nH]c3ccccc23)CS1 (stereo unspecified) | – | 6.2 | – | – | –
Cc1ccc(-c2csc(NC(=O)c3cccc(S(=O)(=O)N4CCN(C)CC4)c3)n2)cc1 | – | – | – | – | –
CC(C)[C@H](NC(=O)c1ccccc1Cl)C(=O)OCc1cc([N+](=O)[O-])cc2c1OCOC2 | – | – | – | 1.0 | –
CCN1CCCCC(NC(=O)c2cccc(C(F)(F)F)c2)C1=O (stereo unspecified) | · | – | – | – | –
Cc1cc2ccccc2n1CCNC(=O)c1cccs1 | – | – | – | 1.6 | –

Bioassay records from PubChem.
